Compound activity: PubChem BioAssay, Broad Institute
C diff growth: C. difficile growth inhibitors, primary screen, HTS. Clostridium difficile clinical isolate growth, OD600, 24 h; hits give low values. actives 0.25% (n = 86,000). growth activity, negative = inhibition, % at 16 µg/mL (by protocol);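 active means mean growth activity at or below -80% and every replicate also at or below -80%; inconclusive means mean at or below -80% but some replicate above -80%; inactive means mean growth activity above -80%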
T cruzi growth-1: T. cruzi intracellular proliferation inhibitors, primary screen, cell-based, beta-gal Tulahuen parasites, NIH3T3 host, luminescence; actives 5.9% (n = 77,000); inhibition, % at 8.34 µM; T. cruzi beta-gal in NIH3T3, GalScreen luminescence, 90 h;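 active means mean inhibition above about 93%, with at least 55% of replicates each passing it, limit read from the data, passing the limit was not always enough; inconclusive means only one of those two conditions holds; inactive means neither condition holds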
Pf Dd2 growth: P. falciparum Dd2 growth inhibitors, primary screen, SYBR Green fluorescence, single dose replicates; actives 2.3% (n = 94,000); activity change, % at 10 µM; 72 h; hits give low values; in the data active means activity change below about -80%; inconclusive means no clear call, values can overlap the other calls
T cruzi growth-2: T. cruzi intracellular proliferation inhibitors, confirmation, cell-based, NIH3T3 host, beta-gal parasite, luminescence, cherry-pick; actives 72% (n = 5,600); T. cruzi beta-gal in NIH3T3, GalScreen luminescence, 90 h; shares compounds with T cruzi growth-1; inhibition, % at 8.35 µM;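 active means mean replicate inhibition above about 95% and at least 55% of replicates individually reaching it, limit read from the data; inconclusive means only one of the two criteria is met; inactive means neither criterion is met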
T cruzi growth-3: inhibitors of intracellular T. cruzi replication, confirmation, NIH3T3 host cells, beta-gal parasites, cherry-pick, set 2. actives 21% (n = 5,600). T. cruzi beta-gal in NIH3T3, GalScreen luminescence, 90 h. shares compounds with T cruzi growth-1. inhibition, % at 2.09 µM. AID 651740, 2012;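 active means mean inhibition above about 95%, with at least 55% of replicates also reaching it, limit read from the data; inconclusive means meets just one of the two conditions; inactive means meets neither condition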
3T3 cytotox: cytotoxicity in mouse NIH/3T3 fibroblasts, confirmation, cytotoxicity control for T. cruzi proliferation inhibitor project, cell-based, cherry-pick, single point. actives 14% (n = 5,600). AID 651742, 2012. NIH/3T3 viability, CellTiter-Glo ATP luminescence, 90 h. cytotoxicity (signal decrease), % at 8.35 µM. shares compounds with T cruzi growth-1;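 active means mean signal decrease across replicates above about 35% based on untreated-well scatter, with enough replicates individually passing, limit read from the data; inconclusive means no rule stated though some were filed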
NIH3T3 tox 2: NIH/3T3 fibroblast cytotoxicity, confirmation, cytotoxicity control, cell-based, cherry-pick, single point, set 2; shares compounds with T cruzi growth-1; NIH/3T3 viability, CellTiter-Glo ATP luminescence, 90 h; inhibition, % at 24.9 µM; actives 56% (n = 5,600); AID 651744, 2012;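 active means mean loss of cell viability signal at or above a set limit, and enough replicates individually reaching it; inconclusive means meets only the mean limit or only the replicate share; inactive means meets neither condition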
Each line names hits and unclear results; the compound was inactive in the other large screens (follow-up assays come after a bar, where shown). Most compounds without a hit are left out; they make up all but 6.7% or so of the library.

Cc1cccc(CN(C)C[C@@H]2Oc3ncc(-c4cccc(C(F)(F)F)c4)cc3C(=O)N([C@H](C)CO)C[C@@H]2C)c1	none
O=C(Nc1ccc(F)cc1)N[C@H]1CC[C@H](CCn2cc(C3(O)CCCC3)nn2)O[C@H]1CO	none
CC(C)NC(=O)NCC[C@H]1CC[C@H](NC(=O)CN(C)C)[C@@H](CO)O1	none (no result: C diff growth)
OC[C@@H]1[C@H](c2ccc(/C=C/c3ccccc3)cc2)[C@@H]2CN(Cc3ccncc3)CCCCN12	T cruzi growth-1 121 | T cruzi growth-2 107 | T cruzi growth-3 inconclusive | 3T3 cytotox inconclusive | NIH3T3 tox 2 104
C[C@@H]1CN([C@H](C)CO)C(=O)c2cc(C#CC3CCCC3)cnc2O[C@@H]1CN(C)C(=O)Nc1ccccc1	none
N#C[C@@H]1[C@@H](c2ccc(-c3cccc(F)c3)cc2)[C@H](CO)N1c1nc(-c2ccccc2)cs1	none (no result: T cruzi growth-1)
COc1ccccc1NC(=O)N1CC(=O)N2[C@@H](CO)[C@H](c3ccc(C#Cc4ccccc4)cc3)[C@@H]2C1	none (no result: T cruzi growth-1)
O=C(NCC1CC1)[C@@H]1[C@@H](CO)[C@@H]2Cn3c(ccc(-c4cccnc4)c3=O)[C@@H]2N1Cc1cocn1	none
Cc1ccccc1S(=O)(=O)N1CC[C@@H]2[C@H](CO)Nc3ccc(-c4cccc(F)c4)cc3[C@@H]21	T cruzi growth-1 105 | T cruzi growth-2 inconclusive | T cruzi growth-3 109 | 3T3 cytotox inactive | NIH3T3 tox 2 104
COc1ccc(CN(C)C[C@H]2Oc3ccc(NC(=O)Nc4ccccc4)cc3CC(=O)N([C@@H](C)CO)C[C@@H]2C)cc1	none
C[C@@H]1CN([C@@H](C)CO)C(=O)c2cccc(NC(=O)Nc3ccc4c(c3)OCO4)c2O[C@@H]1CN(C)Cc1ccc(C(=O)O)cc1	none
CN1CCN(C(=O)[C@@H]2[C@@H](CO)[C@@H]3Cn4c(cccc4=O)[C@H]2N3Cc2ccncc2)CC1	T cruzi growth-1 169 (no result: Pf Dd2 growth) | T cruzi growth-2 inactive | T cruzi growth-3 inactive | 3T3 cytotox inactive | NIH3T3 tox 2 inactive
CO[C@@H]1CN(C)C(=O)c2cc(NS(=O)(=O)c3ccccc3C)ccc2OC[C@H](C)N(C)C[C@@H]1C	none (no result: C diff growth)
O=C(C[C@H]1CC[C@@H]2[C@H](COC[C@H](O)CN2Cc2nccs2)O1)NCc1ccc(-c2ccccc2)cc1	none (no result: C diff growth)
COc1ccccc1-c1cccc(-c2nc(C(=O)Nc3nccs3)cc3c2[C@@H](CCO)N(C(C)=O)C3)c1	none (no result: T cruzi growth-1)
C[C@@H]1CN([C@H](C)CO)C(=O)c2cc(NS(=O)(=O)c3ccc(F)cc3)ccc2O[C@@H](C)CCCCO[C@@H]1CN(C)Cc1ccc2c(c1)OCO2	T cruzi growth-1 102 (no result: C diff growth) | T cruzi growth-2 inactive | T cruzi growth-3 105 | 3T3 cytotox 71 | NIH3T3 tox 2 105
C[C@H](CO)N1C[C@H](C)[C@H](CN(C)C(=O)Nc2ccnc(N3CCOCC3)c2)OCc2ccccc2-c2c(n(C)c3ccccc23)C1=O	none (no result: T cruzi growth-1)
C[C@H](CO)N1C[C@H](C)[C@H](CN(C)Cc2ccc(Oc3ccccc3)cc2)Oc2ccc(NC(=O)c3ccncc3)cc2CC1=O	T cruzi growth-1 102.4 | T cruzi growth-2 102.2 | T cruzi growth-3 inactive | 3T3 cytotox inactive | NIH3T3 tox 2 102.8
C[C@H](O)C#Cc1ccc([C@H]2[C@H](CO)N3CCCCN(C(=O)c4cccc(F)c4)C[C@@H]23)cc1	T cruzi growth-1 100.0 | T cruzi growth-2 inactive | T cruzi growth-3 inactive | 3T3 cytotox inactive | NIH3T3 tox 2 64.5
